RORgamma inh: blocks mouse ROR gamma transcriptional activity. Drosophila S2 Gal4-RORgamma UAS-luciferase reporter, 20 h. AID 2551. Potency, µM (top dose mostly 53.6 µM), for inactives: top-dose activity change, negative = inhibition, usual class: inhibitors. actives 5.4% (n = 310,000); note: % is set by controls: 0 for no effect and ±100 for the full control effect; nearly all actives have a fitted effect of over 60% in size
Target sequence (P51450 whole entry, looked up, the tested form may be a part): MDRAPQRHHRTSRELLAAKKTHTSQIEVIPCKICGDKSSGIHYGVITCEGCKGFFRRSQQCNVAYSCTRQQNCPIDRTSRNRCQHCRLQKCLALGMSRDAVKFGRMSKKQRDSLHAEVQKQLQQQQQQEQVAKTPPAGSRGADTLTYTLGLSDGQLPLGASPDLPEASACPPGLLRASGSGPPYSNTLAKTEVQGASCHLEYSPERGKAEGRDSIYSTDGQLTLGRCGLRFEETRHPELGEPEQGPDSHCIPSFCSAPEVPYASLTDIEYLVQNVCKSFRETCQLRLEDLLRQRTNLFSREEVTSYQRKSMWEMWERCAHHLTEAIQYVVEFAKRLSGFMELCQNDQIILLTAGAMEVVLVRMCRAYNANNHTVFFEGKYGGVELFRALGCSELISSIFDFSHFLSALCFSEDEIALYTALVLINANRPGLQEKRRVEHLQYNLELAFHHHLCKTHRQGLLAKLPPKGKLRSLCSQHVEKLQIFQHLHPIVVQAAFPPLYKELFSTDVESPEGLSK
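ROR gamma transcriptional activity was tracked as Gal4-UAS luciferase output in stably transfected Drosophila Schneider cells, with compound added 1 hr before 700 uM copper sulfate induction and a 20 hr ambient-temperature incubation.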
ATXN2 expr inh: reduces ATXN2 reporter expression in HEK-293 cells; HEK-293 ATXN2-luciferase reporter, luminescence, 24 h; Potency, µM (titrated, usually from 57 µM), inactives show at the top dose activity change, negative = inhibition, most hits filed as inhibitors; actives 0.72% (n = 360,000); note: % is set by controls: 0 for no effect and ±100 for the full control effect; nearly all actives have a fitted effect of over 55% in size
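qHTS (up to 57 uM final) was run with 24 h compound exposure of reporter cells at 37 °C. Each well was multiplexed: SteadyGlo luminescence measured ATXN2-luciferase expression after a fluorogenic Gly-Phe-AFC viability readout (25 uM final).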
TGFb inhibitor: blocks TGF-b signaling | Potency, µM (titrated, usually from 46.1 µM), without a hit: top-dose activity, negative = inhibition, hits mostly inhibitors | actives 1.2% (n = 410,000) | HepG2 CAGA-GFP TGF-b/SMAD3 reporter, GFP fluorescence, 18 h; TGF-beta stimulated, 500 pg/mL final; note: % is set by controls: 0 for no effect and ±100 for the full control effect; nearly all actives have a fitted effect of over 65% in size
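Inhibition of TGF-beta-driven CAGA-GFP reporter expression in HEPG2 cells is measured by cellular GFP fluorescence after 18 h stimulation with 500 pg/mL recombinant TGF-beta in 1% FBS medium at 37 degrees C.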
S2 tox: cell viability loss in ATXN counter-screen | S2 cells (HEK-293 line with an ATXN2-luciferase reporter) viability, CellTiter-Fluor protease fluorescence, 24 h | Potency, µM (series often up to 56.7 µM), actives largely listed as cytotoxic | actives 0.49% (n = 400,000); note: nearly all actives have a fitted effect of over 40% in size
Gal4-VP16 FLuc: Gal4-VP16 reporter inhibition counter-screen; Drosophila S2 Gal4-VP16 UAS-luciferase, luminescence, 20 h; Potency, µM (series often up to 53.6 µM), for inactives: top-dose activity, negative = inhibition, usual class: inhibitors; actives 3.5% (n = 310,000);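 note: Gal4-VP16 expression switched on by copper sulfate through the metallothionein promoter; % is set by controls: 0 for no effect and ±100 for the full control effect; nearly all actives have a fitted effect of over 50% in size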
HepG2 tox: kills HepG2 cells in TGF-b inhibitor counter-screen. HepG2 CAGA-GFP viability, ATP luminescence, 18 h. Potency, µM (series often up to 46.1 µM), inactives show at the top dose activity change, negative = cytotoxicity, usual class: cytotoxic. actives 0.76% (n = 410,000). AID 588856
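HepG2 CAGA-GFP cells (1000/well, DMEM with 1% FBS) received compound, then TGF-beta at 500 pg/mL final, and were incubated 18 hours at 37 degrees C. Viability was read by CellTiter-Glo luminescence. Media-only wells were set as complete cell-killing and DMSO as no toxicity.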
An asterisk follows results filed as active; i = inactive; ? = inconclusive; . = not tested or not shown; [ ] = remark or other dose. Shown are actives, neighbours in structure and some others; about 6.1% of the full set was active somewhere. Calls come from the whole dose curve; as a rule, active = well fitted curve in the direction sought with a large enough effect; inconclusive = small, poorly fitted or top-dose-only effect, or another doubt; inactive = no such curve, though single readings can be large; an effect the other way counts as inactive or inconclusive. Potency is the fitted concentration of half-maximal effect.

SMILES	RORgamma inh	ATXN2 expr inh	TGFb inhibitor	S2 tox	Gal4-VP16 FLuc	HepG2 tox
Cc1cc2occ(CC(=O)NC3=NCCS3)c2cc1C(C)C	-137%	-20%	5%	i	13µM*	-40%
CC1CCC/C(=N/Nc2nc3ccccc3s2)C1 (configuration not stated)	6.3µM*	44%	-1%	i	?	-28%
CCOc1ccc(N2C(=O)CC(Cc3cc(C)cc(C)c3)C2=O)cc1 (configuration not stated)	?	.	6%	?	4%	-5%
C[C@H]1COc2c(N3CCN(C)CC3)c(F)cc3c(=O)c(C(=O)NCc4ccco4)cn1c23	6%	.	.	.	1%	.
CC(=O)N1CC2(CC2)CC1c1ccccc1 (configuration not stated)	-2%	.	.	.	-2%	.
COc1ccc(N2CC(NC(=O)CCc3ccccc3)CC2=O)cc1OC (configuration not stated)	.	9%	?	i	.	1%
CC(C)c1ccc(/C=N/n2c(-c3ccccc3)n[nH]c2=S)cc1	4µM*	.	?	i	3.2µM*	-54%
Cc1cccc(NS(=O)(=O)c2ccc3[nH]c4c(c3c2)CCCCCC4)c1	.	.	10µM*	.	.	20µM*
O=C(N/N=C/c1ccc(Br)s1)c1ccccn1	?	18%	-23%	i	4µM*	-36%
Cc1nn(C)cc1/C=N\NC(=O)c1ccc2c(c1)c(C)c(C)n2Cc1ccccc1	16µM*	-13%	-4%	i	?	-22%
Nc1ccccc1Sc1nc2ccccc2[nH]1	3.5µM*	-4%	-27%	i	13µM*	-21%
CC(NC(=O)C1CCCN1C(=O)CN)C(=O)O (configuration not stated)	-3%	.	.	.	-7%	.
COc1ccc(/C=N/NC(=O)c2c(Br)cnn2C)c2ccccc12	20µM*	-12%	-14%	i	2.8µM*	-47%
CC1=CC(C)(C)NC(=S)N1c1ccccc1C	2.2µM*	-13%	2%	i	0%[10 µM]	3%
CCCOc1ccc(NC(=O)CC2C(=O)N(c3ccccc3)C(=O)N2Cc2ccc(F)cc2)cc1 (configuration not stated)	.	.	10µM*	.	.	-69%
CCCS(=O)(=O)NCc1c(C)ncc2c1CCN(C(=O)c1ccc(Cl)cc1)C2	.	.	.	i	.	.
COc1ccc(CNc2ccc(C(=O)O)cc2)cc1	1.3µM*	24%	0%	i	0.63µM*	-1%
O=C(Nc1nnc(-c2cccnc2)o1)c1ccccc1Cl	8.9µM*	-2%	-2%	?	?	2%
COc1ccc(CN2C(=O)c3cccnc3C2=O)cc1S(=O)(=O)N(C)c1ccc(C)cc1	-25%	10%	-3%	i	-2%	-1%
CCc1nn(CC(=O)NCc2ccc(OC)c(OC)c2)c(=O)c2cc3sc(C)cc3n12	.	.	-21%	.	.	-17%
O=C1/C(=N\S(=O)(=O)c2cccs2)C([n+]2ccc(CCCc3ccccc3)cc2)=C([O-])c2ccccc21	-19%	-19%	16µM*	i	?	-105%
CC(C)(C)c1ccc(S(=O)(=O)NCc2nc3cccnc3n2Cc2ccccc2Cl)cc1	.	.	?	.	.	-34%
O=C(NC1CCCCCCC1)c1cc(COc2ccc3ncccc3c2)on1	?	-33%	?	i	4µM*	-12%
C/C(=N\NC(=O)C1CC1)c1ccc(Cl)cc1	32%	-15%[11.3 µM]	2%	i	-12%	-1%
CC(=O)c1ccc(S(=O)(=O)Nc2ccc(-c3cn4c(C)csc4n3)cc2)cc1	.	35%	-8%	i	.	1%
SMILES	RORgamma inh	ATXN2 expr inh	TGFb inhibitor	S2 tox	Gal4-VP16 FLuc	HepG2 tox
Cc1ccc(CCNC(=O)c2sc3ncccc3c2-n2c(C)ccc2C)cc1	.	?	11µM*	?	.	-34%
CCC(C)NC(=O)C1=CC(c2ccc3c(c2)OCO3)=NS(=O)(=O)N1C (configuration not stated)	.	-6%	-22%	i	.	1%
CNC(=O)C1CCN(Cc2cc3ccccc3n2Cc2ccccc2C)CC1	.	-18%	-29%	?	.	-35%
CCN(CC)S(=O)(=O)c1nnc(NC(=O)COc2ccccc2F)s1	.	.	.	.	.	-11%
CC1=NN(C(=O)Cn2ccc([N+](=O)[O-])n2)C(O)(C(F)(F)F)C1 (configuration not stated)	?	0%	2%	i	?	2%
COCCCNC(=O)COC(=O)c1ccc(-c2nc3ccccc3s2)s1	2.8µM*	.	8%	i	0.28µM*	-33%
O=C1C(Cc2ccccc2)NC(=S)N1Cc1ccccc1 (configuration not stated)	13µM*	.	-4%	i	-21%	-6%
O=C(c1cc[n+]([O-])cc1)N1CCCC(N2CCN(c3cccc(C(F)(F)F)c3)CC2)C1 (configuration not stated)	1.3µM*	-16%	-16%	i	-65%	-13%
CC(C)CC(N)c1csc(NC(=O)C(c2ccccc2)c2ccccc2)n1 (configuration not stated)	.	?	?	?	.	13µM*
Cc1ccc(NC(=S)Nc2ccc(S(=O)(=O)Nc3ncccn3)cc2)c(C)c1	13µM*	-9%	10%	i	-19%	-8%
C[n+]1c(-c2ccccc2)cc2c(=Cc3ccc([N+](=O)[O-])cc3)c3ccccc3n21	.	?	?	?	.	-27%
Cc1c(CCO)sc[n+]1CC(=O)c1ccccc1	.	.	-5%	.	.	-16%
CSc1ncc(C(=O)Nc2ccccc2C(=O)c2ccccc2)c(C)n1	.	6%	3%	i	.	13%
COc1cc2[nH]c(=S)n(Cc3ccc(C)cc3)c(=O)c2cc1OC	1.8µM*	?	-13%	i	3.2µM*	-10%
COc1ccc(C(=O)NNC2=Nc3cccc4cccc2c34)cc1	0.56µM*	-20%	10%	i	?	-5%
CCOC(=O)N1CCN(C(=O)CSc2cc(C)nc3c(-c4ccccc4OC)c(C)nn23)CC1	20µM*	-9%	?	?	13µM*	-77%
COC(=O)[C@@]1(Cc2ccccc2)C=C[C@@H](C)N1C(=O)c1ccccc1	-14%	.	.	.	9%	.
CC12CCC(=O)N1C(C(=O)Nc1nc3c(F)cc(F)cc3s1)CS2 (configuration not stated)	-31%	10%	6%	i	3.5µM*	-30%
O=C(Nc1ccc(Cl)c(Cl)c1)Nc1nccs1	-1%	.	?	?	1%	11µM*
COc1ccc(/C=C/C(=O)Nc2nc(-c3cccs3)ns2)cc1OC	.	.	-39%	.	.	-48%
Nc1nc(N)c2cc([N+](=O)[O-])ccc2n1	.	-10%	7%	i	.	0%
CC(=O)c1c(C)oc2ccc(N(C(=O)Oc3ccccc3)S(=O)(=O)c3ccc(C(C)(C)C)cc3)cc12	.	-8%	-22%	i	.	-12%

Compound activity (PubChem)
